Experimental data reported in PubChem BioAssay AID624331 (National Center for Advancing Translational Sciences (NCATS), 2012).
Inconclusive results are not listed. Where a call stands in place of a potency, no number is given. The source made the active and inactive calls. The call rests on the fitted dose curve; in most records, active means well fitted activation curve with a large enough effect; inconclusive means small, poorly fitted or top-dose-only effect; inactive means no such curve, though single readings can be large or run the other way.

Test: qHTS assay for re-activators of p53 using a Luc reporter: Hit Validation with no p53 Expressed
Details: p53-null cells, luciferase reporter counter-screen; series mostly up to 46.1 µM
Outline: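 Counter-screen of primary hits in a cell line not transfected with p53, in Opti-MEM with 10% FBS; compounds at several concentrations (10 mM stock, 1:5; top 46.1 µM in well), 24 h at 37 deg C, 5% CO2. Luminescence read after 10 min with Amplite reagent.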
Potency means the concentration at half of the fitted maximal effect.

SMILES | Potency
Cc1ccc(S(=O)(=O)c2cn(CC(=O)Nc3ccccc3)c3ccc(F)cc3c2=O)cc1 | inactive
CC(C)(C)c1ccc(S(=O)(=O)N2CCSC2)cc1 | inactive
O=C1NC(c2ccc(Br)cc2)=N/C1=C/c1ccco1 | inactive
C=CCNc1nc(-c2cc3ccccc3o2)cs1 | inactive
O=C(CSc1nnnn1C1CCCCC1)NCCc1ccccc1 | inactive
Cc1ccnc(NC(=O)/C=C/c2cccs2)c1 | inactive
Cc1cccc(-n2nc([N+](=O)[O-])c(=NC3CCN(Cc4ccccc4)CC3)n2O)c1 | inactive
CN(NC1CC(=O)N(c2ccccc2)C1=O)c1ccccc1 (centres undefined) | inactive
CNc1nnc(SCC(=O)c2cc(C)n(C3CC3)c2C)s1 | inactive
O=C(CSc1nnc(-c2ccc3c(c2)OCCO3)o1)N1CCCC1 | inactive
O=C1CCCC(O)=C1N=Nc1c(Cl)cc(Cl)cc1Cl | inactive
O=C(CC(=O)c1ccccc1O)c1cccc(F)c1 | inactive
O=c1c2ccccc2oc2nc(-c3ccco3)n(-c3ccccc3)c(=O)c12 | inactive
COc1cc(/C=N/Nc2nc3ccccc3s2)ccc1OC(=O)c1ccccc1F | inactive
CCCN1CCC(=NNC(=O)CSc2cc(C)c(Br)cc2C)CC1 | inactive
Cc1cc([N+](=O)[O-])ccc1NC(=O)/C=C/c1cccs1 | inactive
O=C(N/N=C/c1cccs1)c1n[nH]c2c1CCC2 | inactive
COc1cc(CN2CCCCC2C(=O)Nc2ccc(Oc3ccccc3)nc2)ccc1O (centres undefined) | inactive
Cc1ccc(OCC(=O)c2cc(C)n(C3CC3)c2C)c([N+](=O)[O-])n1 | inactive
Cc1cc(C(=O)CSc2nnc(N)s2)c(C)n1Cc1cccs1 | inactive

SMILES | Potency
Cc1cc(C(=O)Nc2nc3c(s2)CCCC3)cs1 | inactive
O=C(c1cccs1)c1coc2ccc(O)cc12 | inactive
Cc1cc2nc(-c3ccc(SCC(=O)Nc4ccc(S(=O)(=O)NC5CC5)cc4)nc3)[nH]c2cc1C | inactive
CNc1ccc(/C=C/C(=O)c2ccc(C)cc2)cc1[N+](=O)[O-] | inactive
C/C(=N\NC(=S)NC1CCCCC1)c1ccccc1 | inactive
O=C(/C=C/Nc1ccc(F)cc1F)c1cccs1 | inactive
O=C(/C=C/Nc1ccccc1C(=O)O)c1cccs1 | inactive
Cc1cccc(Nc2nc(N3CCOCC3)nc(N3CCOCC3)n2)c1 | inactive
COc1cccc(C(=O)Nc2ccc(NC(=O)C(C)(C)C)cn2)c1 | 461 nM (active)
COc1ccc(CCNC2CCC(c3ccccc3)CC2)cc1 (centres undefined) | inactive
CC(C)(C)c1ccc(/C=N/Nc2ccc(C(=O)O)cc2)cc1 | inactive
O=C(CSc1nnc(-c2ccc(O)cc2)o1)N1CCOCC1 | inactive
N#Cc1c(NC(=O)/C=C/c2ccco2)sc2c1CCCC2 | inactive
Cc1ccc(-c2nc(-c3cccnc3)no2)c(C)c1 | inactive
Cc1ccc(CNc2cc(C(=O)O)ccc2Cl)s1 | inactive
CC(=O)NC1=C(Nc2ccc(N(C)C)cc2)C(=O)c2ccccc2C1=O | inactive
c1ccc2c(c1)CCN(c1nc3cc4c(cc3s1)OCO4)C2 | inactive
CCOc1ccc(NC(=O)/C=C/c2ccccc2)c([N+](=O)[O-])c1 | inactive
Cc1cc(=O)[nH]c(N/N=C/c2ccccn2)n1 | inactive
